Measured values from PubChem BioAssay AID1159580 (chemical genetic matrix, 2015).
Screen size: about 5,500 compounds; about 2,000 (36%) were called active. Not shown: some 18% with an inconclusive outcome. Cut-off read from the data, not from the text of the source: active = normalized growth mostly below about 0.91 (no sharp cut-off); inconclusive = no clear call, values can overlap the other calls; inactive = mostly above about 0.92. Some of the results follow.

Experiment: chemical genetic growth profiling, strain panel (AID 1159580);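 note: tested at 20 µM; growth read once vehicle control cultures reached saturation at 30 °C; 1 = growth at the plate median or of vehicle wells; lower values mean less growth of the strain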
Details: growth OD

Measured: normalized growth

CC(=C(CCOP(=O)(O)O)SC(=O)c1ccccc1)N(C=O)Cc1cnc(C)nc1N
inactive: S. cerevisiae deletion strains, locus YAL013W, strain DEP1, active compounds read low 1.01 | S. cerevisiae deletion strains, locus YBR021W, strain FUR4, active compounds read low 1.01 | S. cerevisiae deletion strains, locus YBR229C, strain ROT2, active compounds read low 1.01 | S. cerevisiae deletion strains, locus YCL029C, strain bik1, active compounds read low 1 | S. cerevisiae deletion strains, locus YDL035C, strain GPR1, active compounds read low 1.02 | S. cerevisiae deletion strains, locus YDL074C, strain BRE1, active compounds read low 1.01 | S. cerevisiae deletion strains, locus YDL101C, strain DUN1, active compounds read low 1.01 | S. cerevisiae deletion strains, locus YDL134C, strain PPH21, active compounds read low 1.02 | S. cerevisiae deletion strains, locus YDL185W, strain tfp1, active compounds read low 1.01 | S. cerevisiae deletion strains, locus YDL192W, strain arf1, active compounds read low 1.01 | S. cerevisiae deletion strains, locus YDR101C, strain arx1, active compounds read low 1 | S. cerevisiae deletion strains, locus YDR150W, strain NUM1, active compounds read low 1.01 | S. cerevisiae deletion strains, locus YDR162C, strain NBP2, active compounds read low 1.01 | S. cerevisiae deletion strains, locus YDR318W, strain mcm21, active compounds read low 1.02 | S. cerevisiae deletion strains, locus YDR388W, active compounds read low 1.01 | S. cerevisiae deletion strains, locus YDR502C, strain sam2, active compounds read low 1.01 | S. cerevisiae deletion strains, locus YEL061C, strain CIN8, active compounds read low 1.01 | S. cerevisiae deletion strains, locus YER110C, active compounds read low 1.02 | S. cerevisiae deletion strains, locus YER155C, strain BEM2, active compounds read low 1.01 | S. cerevisiae deletion strains, locus YER167W, strain BCK2, active compounds read low 1.01 | S. cerevisiae deletion strains, locus YGL078C, strain dbp3, active compounds read low 1.02 | S. cerevisiae deletion strains, locus YGL086W, strain mad1, active compounds read low 1.01 | S. cerevisiae deletion strains, locus YGL248W, strain PDE1, active compounds read low 1 | S. cerevisiae deletion strains, locus YGR135W, strain pre9, active compounds read low 1.02 | S. cerevisiae deletion strains, locus YGR229C, strain SMI1, active compounds read low 1.02 | S. cerevisiae deletion strains, locus YGR252W, strain gcn5, active compounds read low 1 | S. cerevisiae deletion strains, locus YHR030C, strain SLT2, active compounds read low 1.01 | S. cerevisiae deletion strains, locus YHR079C, strain IRE1 (second series), active compounds read low 1.01 | S. cerevisiae deletion strains, locus YHR094C, strain hxt1, active compounds read low 1.01 | S. cerevisiae deletion strains, locus YHR129C, strain ARP1, active compounds read low 1 | S. cerevisiae deletion strains, locus YHR200W, strain rpn10, active compounds read low 1.01 | S. cerevisiae deletion strains, locus YIL066C, strain RNR3, active compounds read low 1.02 | S. cerevisiae deletion strains, locus YIL073C, strain SPO22, active compounds read low 1.05 | S. cerevisiae deletion strains, locus YIL125W, strain kgd1, active compounds read low 1.01 | S. cerevisiae deletion strains, locus YIR030C, strain dcg1, active compounds read low 1.02 | S. cerevisiae deletion strains, locus YJL095W, strain BCK1, active compounds read low 1.01 | S. cerevisiae deletion strains, locus YJL134W, strain LCB3, active compounds read low 1.01 | S. cerevisiae deletion strains, locus YJL168C, strain set2, active compounds read low 1.01 | S. cerevisiae deletion strains, locus YJL187C, strain SWE1 (second series), active compounds read low 1.01 | S. cerevisiae deletion strains, locus YJR043C, strain POL32, active compounds read low 1.01 | S. cerevisiae deletion strains, locus YJR075W, strain HOC1, active compounds read low 1.01 | S. cerevisiae deletion strains, locus YKL009W, strain mrt4, active compounds read low 1.01 | S. cerevisiae deletion strains, locus YKL068W, active compounds read low 1.02 | S. cerevisiae deletion strains, locus YKL085W, strain MDH1 (second series), active compounds read low 1.01 | S. cerevisiae deletion strains, locus YKL085W, strain MDH1, active compounds read low 1.01 | S. cerevisiae deletion strains, locus YKL190W, strain CNB1, active compounds read low 1.01 | S. cerevisiae deletion strains, locus YKR001C, strain vps1, active compounds read low 1.01 | S. cerevisiae deletion strains, locus YLR039C, strain RIC1, active compounds read low 1.02 | S. cerevisiae deletion strains, locus YLR058C, strain SHM2, active compounds read low 1.02 | S. cerevisiae deletion strains, locus YLR102C, strain apc9, active compounds read low 1.01 | S. cerevisiae deletion strains, locus YLR262C, strain YPT6, active compounds read low 0.991 | S. cerevisiae deletion strains, locus YLR268W, strain sec22, active compounds read low 1 | S. cerevisiae deletion strains, locus YLR330W, strain CHS5, active compounds read low 1.01 | S. cerevisiae deletion strains, locus YLR342W, strain FKS1 (second series), active compounds read low 1 | S. cerevisiae deletion strains, locus YLR371W, strain rom2, active compounds read low 1.02 | S. cerevisiae deletion strains, locus YLR418C, strain cdc73, active compounds read low 1.02 | S. cerevisiae deletion strains, locus YML016C, strain PPZ1, active compounds read low 1.01 | S. cerevisiae deletion strains, locus YML032C, strain rad52, active compounds read low 1.01 | S. cerevisiae deletion strains, locus YML124C, strain tub3, active compounds read low 1.01 | S. cerevisiae deletion strains, locus YMR078C, strain ctf18, active compounds read low 1.01 | S. cerevisiae deletion strains, locus YMR223W, strain ubp8, active compounds read low 1.02 | S. cerevisiae deletion strains, locus YMR263W, strain SAP30, active compounds read low 1.01 | S. cerevisiae deletion strains, locus YMR307W, strain GAS1, active compounds read low 1.03 | S. cerevisiae deletion strains, locus YNL067W, strain RPL9B, active compounds read low 1.01 | S. cerevisiae deletion strains, locus YNL128W, strain TEP1, active compounds read low 1.02 | S. cerevisiae deletion strains, locus YNL233W, strain BNI4, active compounds read low 1.03 | S. cerevisiae deletion strains, locus YNL250W, strain rad50, active compounds read low 1.01 | S. cerevisiae deletion strains, locus YNL271C, strain bni1, active compounds read low 1.02 | S. cerevisiae deletion strains, locus YNL298W, strain CLA4, active compounds read low 1.01 | S. cerevisiae deletion strains, locus YNL307C, strain MCK1, active compounds read low 1.02 | S. cerevisiae deletion strains, locus YNL322C, strain KRE1, active compounds read low 1.01 | S. cerevisiae deletion strains, locus YNR052C, strain pop2, active compounds read low 1.02 | S. cerevisiae deletion strains, locus YOL006C, strain TOP1, active compounds read low 1.01 | S. cerevisiae deletion strains, locus YOL012C, strain htz1 1.14 | S. cerevisiae deletion strains, locus YOL147C, strain pex11, active compounds read low 1.02 | S. cerevisiae deletion strains, locus YOR061W, strain CKA2, active compounds read low 1.01 | S. cerevisiae deletion strains, locus YOR069W, strain VPS5, active compounds read low 1.01 | S. cerevisiae deletion strains, locus YOR136W, strain idh2, active compounds read low 1.02 | S. cerevisiae deletion strains, locus YOR144C, strain elg1, active compounds read low 1.01 | S. cerevisiae deletion strains, locus YOR184W, strain ser1, active compounds read low 1.02 | S. cerevisiae deletion strains, locus YOR316C, strain cot1, active compounds read low 1.01 | S. cerevisiae deletion strains, locus YPL055C, strain LGE1, active compounds read low 1.01 | S. cerevisiae deletion strains, locus YPR119W, strain clb2, active compounds read low 1 | S. cerevisiae deletion strains, locus YPR141C, strain kar3, active compounds read low 1.02 | S. cerevisiae deletion strains, locus YPR163C, strain tif3, active compounds read low 1.01 | S. cerevisiae deletion strains, locus YPR167C, strain met16, active compounds read low 1.01 | S. cerevisiae deletion strains, strain wtn01, active compounds read low 1.01 | S. cerevisiae strains, strain wild type, active compounds read low 1.01
